The source of these data is PubChem BioAssay AID624260 (Broad Institute, 2012).

Out of some 44,000 compounds screened, about 30 (0.07%) were called active. About 1% were inconclusive and are not listed. Rule as the data show it: active = inhibition above about 54% (passing the limit was not always enough); inconclusive = no clear call, values can overlap the other calls. Shown is part of a subset that was picked to be rich in actives.

Histone-lysine N-methyltransferase NSD2 (Homo sapiens), sequence (O96028 whole entry, looked up): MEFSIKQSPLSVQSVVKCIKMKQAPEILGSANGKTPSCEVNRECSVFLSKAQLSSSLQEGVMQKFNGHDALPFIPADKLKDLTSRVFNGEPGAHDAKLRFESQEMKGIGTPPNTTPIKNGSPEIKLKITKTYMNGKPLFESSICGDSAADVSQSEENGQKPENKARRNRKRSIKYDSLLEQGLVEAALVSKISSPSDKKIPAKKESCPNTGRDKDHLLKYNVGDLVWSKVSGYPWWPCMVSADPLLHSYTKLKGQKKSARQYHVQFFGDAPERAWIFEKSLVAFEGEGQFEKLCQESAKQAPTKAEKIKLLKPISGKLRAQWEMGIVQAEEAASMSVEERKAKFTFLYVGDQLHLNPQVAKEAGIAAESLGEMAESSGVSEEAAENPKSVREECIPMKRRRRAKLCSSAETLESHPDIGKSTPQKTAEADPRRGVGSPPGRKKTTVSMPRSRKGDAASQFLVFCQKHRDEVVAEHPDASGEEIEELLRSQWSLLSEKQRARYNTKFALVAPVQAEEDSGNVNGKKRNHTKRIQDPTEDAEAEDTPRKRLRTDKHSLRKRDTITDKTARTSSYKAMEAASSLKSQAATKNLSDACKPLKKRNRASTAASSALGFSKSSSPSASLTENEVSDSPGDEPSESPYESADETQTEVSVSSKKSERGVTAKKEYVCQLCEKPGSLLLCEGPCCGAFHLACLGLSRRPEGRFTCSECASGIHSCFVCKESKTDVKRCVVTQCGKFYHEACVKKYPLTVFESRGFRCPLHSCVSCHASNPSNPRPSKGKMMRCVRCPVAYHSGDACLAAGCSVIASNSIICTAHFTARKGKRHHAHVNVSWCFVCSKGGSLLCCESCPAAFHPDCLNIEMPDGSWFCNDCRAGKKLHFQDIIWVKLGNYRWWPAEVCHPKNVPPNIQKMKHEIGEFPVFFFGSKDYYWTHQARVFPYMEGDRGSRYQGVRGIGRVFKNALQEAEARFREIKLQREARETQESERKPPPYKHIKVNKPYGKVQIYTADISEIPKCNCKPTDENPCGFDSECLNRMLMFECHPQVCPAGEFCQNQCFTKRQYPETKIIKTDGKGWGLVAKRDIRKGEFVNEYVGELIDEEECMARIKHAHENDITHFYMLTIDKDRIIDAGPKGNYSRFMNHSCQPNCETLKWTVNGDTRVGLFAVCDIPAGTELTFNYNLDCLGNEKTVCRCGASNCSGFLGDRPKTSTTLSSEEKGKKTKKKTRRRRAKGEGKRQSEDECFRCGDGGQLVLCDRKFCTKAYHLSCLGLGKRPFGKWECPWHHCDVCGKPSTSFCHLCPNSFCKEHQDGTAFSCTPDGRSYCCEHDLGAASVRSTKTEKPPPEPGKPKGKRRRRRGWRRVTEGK

The test addresses Histone-lysine N-methyltransferase NSD2 (Homo sapiens) (UniProt O96028). Put plainly: inhibitors of human NSD2, primary screen, biochemical, plate reader, single point (AID 624260).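 Also: inhibitors reduce the monomethyl H3K36 fluorescence signal.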 The note with it: NSD2-SET H3K36me1 DELFIA fluorescence, at 12.5 µM, stronger effect = higher value.
`C/C=C/c1ccc2c(c1)O[C@@H](CN(C)C(=O)c1ccncc1)[C@@H](C)CN([C@H](C)CO)S2(=O)=O`: the inhibition is 0.685% (inactive).

On to `C[C@@H]1CN([C@H](C)CO)C(=O)c2cc(C#CCN(C)C)cnc2O[C@@H]1CN(C)C(=O)Cc1cccnc1`, for which the inhibition was -1.47% (inactive).

Turning to `C[C@H]1CN([C@@H](C)CO)S(=O)(=O)c2ccc(-c3ccncc3)cc2O[C@@H]1CN(C)C(=O)CC1CC1`, the inhibition was -0.24% (inactive).

As to `C[C@@H]1CN([C@H](C)CO)C(=O)c2cc(NS(=O)(=O)c3cn(C)cn3)ccc2O[C@@H](C)CCCCO[C@@H]1CN(C)C(=O)CCC(F)(F)F`, the inhibition was -0.203% (inactive).

Turning to `COc1ccc(CN(C)C[C@@H]2OCCCC[C@@H](C)Oc3ccc(NS(=O)(=O)c4ccc(F)cc4)cc3C(=O)N([C@@H](C)CO)C[C@H]2C)cc1`, the inhibition was -2.7% (inactive).

For `C/C=C/c1ccc2c(c1)O[C@H](CN(C)C(=O)CN(C)C)[C@H](C)CN([C@@H](C)CO)S2(=O)=O`, the inhibition was 1.3% (inactive).

As for `C[C@H](CO)N1C[C@H](C)[C@@H](CN(C)CC2CC2)Oc2ccc(NC(=O)CCCN(C)C)cc2CC1=O`, the inhibition was 3.07% (inactive).

`C/C=C/c1ccc2c(c1)O[C@H](CN(C)C(C)=O)[C@H](C)CN([C@H](C)CO)S2(=O)=O`: the inhibition was 8.37% (inactive).

Take `C[C@H](CO)N1C[C@H](C)[C@@H](CN(C)Cc2ccc(Cl)c(Cl)c2)Oc2ccc(NC(=O)Cn3cnnn3)cc2CC1=O`: the inhibition is -4.84% (inactive).

As for `C[C@@H]1CN([C@@H](C)CO)C(=O)c2cc(C3=CCCC3)cnc2O[C@@H]1CN(C)C(=O)Cc1ccncc1`, the inhibition was -7.1% (inactive).

With `C[C@H](CO)N1C[C@H](C)[C@H](CN(C)C(=O)Cc2ccccn2)Oc2ncc(-c3cncnc3)cc2C1=O`, the inhibition was -7.65% (inactive).

In the case of `COCC(=O)N(C)C[C@H]1Oc2ncc(-c3ccc(C)cc3)cc2C(=O)N([C@@H](C)CO)C[C@@H]1C`, the inhibition is 25.2% (inactive).

As for `C[C@@H]1CCCCO[C@H](CN(C)S(=O)(=O)c2ccc(Cl)cc2)[C@H](C)CN([C@H](C)CO)C(=O)c2cc(NC(=O)NC3CCCCC3)ccc2O1`, the inhibition was 5.74% (inactive).

As for `COC(=O)C[C@@H]1C[C@H]2c3cc(NC(=O)CN(C)C)ccc3O[C@H]2[C@H](CO)O1`, the inhibition is 6.16% (inactive).

`COCC#Cc1ccc2c(c1)O[C@@H](CN(C)S(C)(=O)=O)[C@H](C)CN([C@H](C)CO)S2(=O)=O`: the inhibition was -5.23% (inactive).

Take `C[C@@H]1CCCCO[C@H](CN(C)C(=O)Cc2ccccc2)[C@H](C)CN([C@@H](C)CO)C(=O)c2cc(NS(=O)(=O)c3ccc(F)cc3)ccc2O1`: the inhibition is 6.79% (inactive).

For `C[C@H](CO)N1C[C@H](C)[C@@H](CN(C)C(=O)C2CC2)Oc2cc(-c3cccc(C#N)c3)ccc2S1(=O)=O`, the inhibition is -3.58% (inactive).

Consider `CCCN(C)C[C@H]1Oc2cc(C#CCC(C)C)ccc2S(=O)(=O)N([C@H](C)CO)C[C@H]1C`, for which the inhibition was 0.338% (inactive).

For `C[C@@H](O)C#Cc1ccc2c(c1)O[C@@H](CN(C)Cc1cccnc1)[C@@H](C)CN([C@@H](C)CO)S2(=O)=O`, the inhibition was 3.08% (inactive).

For the molecule `CCCC#Cc1cnc2c(c1)C(=O)N([C@H](C)CO)C[C@@H](C)[C@@H](CN(C)C(=O)C1CCOCC1)O2`, the inhibition is 11.1% (inactive).

As to `CCC(=O)N(C)C[C@@H]1Oc2ncc(C#CCc3ccccc3)cc2C(=O)N([C@H](C)CO)C[C@H]1C`, the inhibition is -13.4% (inactive).

As for `O=C(C[C@H]1C[C@@H]2c3cc(NC(=O)CC4CC4)ccc3O[C@@H]2[C@@H](CO)O1)NCc1cc(F)ccc1F`, the inhibition was 9.35% (inactive).

In the case of `COc1ccc(NC(=O)Nc2ccc3c(c2)[C@H]2C[C@H](CC(=O)NC4CCCC4)O[C@H](CO)[C@H]2O3)cc1`, the inhibition was -1.24% (inactive).

For `COCC#Cc1ccc2c(c1)O[C@@H](CN(C)Cc1cccnc1)[C@@H](C)CN([C@H](C)CO)S2(=O)=O`, the inhibition is 5.56% (inactive).

For the molecule `COc1ccc(NC(=O)N(C)C[C@H]2OCc3ccccc3-c3ccccc3C(=O)N([C@H](C)CO)C[C@@H]2C)cc1`, the inhibition is -1.37% (inactive).

`CC(C)NC(=O)N(C)C[C@H]1Oc2ncc(-c3ccc(C(=O)N(C)C)cc3)cc2C(=O)N([C@H](C)CO)C[C@H]1C`: the inhibition is 1.31% (inactive).

As for `Cc1ccc(-c2ccc3c(c2)O[C@H](CN(C)C(=O)Nc2ccccc2)[C@@H](C)CN([C@@H](C)CO)S3(=O)=O)cc1`, the inhibition is -6.18% (inactive).

Regarding `COc1ccc(NC(=O)Nc2ccc3c(c2)[C@@H]2C[C@H](CC(=O)N4CCCCC4)O[C@H](CO)[C@@H]2O3)cc1`, the inhibition was 4.87% (inactive).

With `CNC[C@H]1Oc2cc(-c3ccc(C(=O)N(C)C)cc3)ccc2S(=O)(=O)N([C@@H](C)CO)C[C@@H]1C`, the inhibition was 2.38% (inactive).

For the molecule `C[C@@H]1CN([C@@H](C)CO)S(=O)(=O)c2ccc(Br)cc2O[C@@H]1CN(C)C(=O)C1CCCCC1`, the inhibition was -6.34% (inactive).

For the molecule `CCCNC(=O)C[C@H]1C[C@@H]2c3cc(NC(=O)C4CCOCC4)ccc3O[C@@H]2[C@@H](CO)O1`, the inhibition was 11% (inactive).

In the case of `C[C@H]1CN([C@@H](C)CO)C(=O)c2cccc(NC(=O)Nc3ccc(C(F)(F)F)cc3)c2O[C@H]1CN(C)CC1CCCCC1`, the inhibition is 1.34% (inactive).

On to `O=C(Nc1ccc2c(c1)[C@H]1C[C@@H](CC(=O)N3CCc4ccccc4C3)O[C@H](CO)[C@H]1O2)Nc1ccccc1F`, for which the inhibition was 2.01% (inactive).

`C[C@H]1CN([C@@H](C)CO)S(=O)(=O)c2ccc(C3=CCCC3)cc2O[C@H]1CN(C)C(=O)Cc1ccncc1`: the inhibition is -1.21% (inactive).

Regarding `C[C@@H]1CN([C@H](C)CO)C(=O)Cc2cc(NC(=O)Nc3cccc4ccccc34)ccc2O[C@H]1CN(C)C(=O)Nc1ccc2c(c1)OCO2`, the inhibition was -7.81% (inactive).

As for `C[C@@H]1CN([C@@H](C)CO)C(=O)Cc2cc(NC(=O)CCCCCC(=O)Nc3ccccc3N)ccc2O[C@H]1CN(C)Cc1ccc(Cl)c(Cl)c1`, the inhibition was -4.04% (inactive).

Regarding `O=C(C[C@@H]1C[C@@H]2c3cc(NS(=O)(=O)c4ccc(F)cc4)ccc3O[C@@H]2[C@@H](CO)O1)NCc1ccncc1`, the inhibition was 1.12% (inactive).

For the molecule `O=C(C[C@H]1CC[C@H](NC(=O)Nc2ccc(C(F)(F)F)cc2)[C@H](CO)O1)NCCN1CCCC1`, the inhibition is -1.99% (inactive).

As for `CC(C)CC#Cc1cnc2c(c1)C(=O)N([C@@H](C)CO)C[C@@H](C)[C@@H](CN(C)C(=O)c1cccnc1)O2`, the inhibition is -0.174% (inactive).

In the case of `C[C@@H]1CN([C@@H](C)CO)C(=O)c2cccc(N(C)C)c2O[C@@H]1CN(C)S(=O)(=O)c1ccccc1`, the inhibition is 2.66% (inactive).

For the molecule `C[C@H](CO)N1C[C@H](C)[C@@H](CN(C)S(=O)(=O)c2cccs2)Oc2ccc(NC(=O)Nc3ccc(C(F)(F)F)cc3)cc2CC1=O`, the inhibition was -1.82% (inactive).

Regarding `Cc1ccc(S(=O)(=O)Nc2ccc3c(c2)C(=O)N([C@H](C)CO)C[C@@H](C)[C@@H](CN(C)C)OCCCC[C@@H](C)O3)cc1`, the inhibition was -3.71% (inactive).

For the molecule `CC(C)NC(=O)N(C)C[C@@H]1Oc2ncc(C#Cc3ccncc3)cc2C(=O)N([C@@H](C)CO)C[C@@H]1C`, the inhibition was 4.8% (inactive).

With `Cc1[nH]c(/C=C2\C(=O)Nc3ccc(S(=O)(=O)Cc4c(Cl)cccc4Cl)cc32)c(C)c1C(=O)N1CCC[C@@H]1CN1CCCC1`, the inhibition was 67.1% (active).

Consider `CCCNC(=O)N(C)C[C@H]1Oc2ncc(C#CC(C)C)cc2C(=O)N([C@@H](C)CO)C[C@@H]1C`, for which the inhibition was -3.03% (inactive).

Regarding `COc1ccccc1S(=O)(=O)N(C)C[C@@H]1Oc2cc(C#CCC3CCCC3)ccc2S(=O)(=O)N([C@H](C)CO)C[C@H]1C`, the inhibition is -16.6% (inactive).

As for `C[C@@H]1CCCCO[C@@H](CN(C)C(=O)Cc2ccccc2)[C@H](C)CN([C@@H](C)CO)C(=O)c2cc(NC(=O)Nc3ccc4c(c3)OCO4)ccc2O1`, the inhibition was -3.09% (inactive).

Turning to `C[C@H](O)C#Cc1ccc2c(c1)O[C@@H](CN(C)C(=O)C1CC1)[C@H](C)CN([C@H](C)CO)S2(=O)=O`, the inhibition is 3.98% (inactive).

Take `COc1ccc(S(=O)(=O)N(C)C[C@H]2OCCCC[C@H](C)Oc3ccc(NC(=O)Nc4ccc(F)cc4)cc3C(=O)N([C@@H](C)CO)C[C@H]2C)cc1`: the inhibition is -1.05% (inactive).

For the molecule `COc1cc(/C=N/NC(=O)c2ccc(C(=O)NO)cc2)ccc1O`, the inhibition was -2.52% (inactive).

As to `CC(C)NC(=O)N(C)C[C@H]1Oc2ncc(C#CC3(O)CCCC3)cc2C(=O)N([C@H](C)CO)C[C@@H]1C`, the inhibition was -3.09% (inactive).

For the molecule `C[C@@H]1CN([C@@H](C)CO)S(=O)(=O)c2ccc(Br)cc2O[C@@H]1CN(C)C(=O)CN(C)C`, the inhibition is 16.9% (inactive).

On to `Cc1noc(C)c1S(=O)(=O)Nc1ccc2c(c1)CC(=O)N([C@@H](C)CO)C[C@@H](C)[C@H](CN(C)S(=O)(=O)c1cccs1)O2`, for which the inhibition was -2.26% (inactive).

Consider `C[C@@H]1CCCCO[C@H](CN(C)Cc2ccc(Cl)c(Cl)c2)[C@@H](C)CN([C@@H](C)CO)C(=O)c2cc(NC(=O)Nc3ccccc3)ccc2O1`, for which the inhibition was -6.5% (inactive).

Consider `C/C=C/c1ccc2c(c1)O[C@H](CN(C)C(=O)Nc1ccccc1)[C@H](C)CN([C@@H](C)CO)S2(=O)=O`, for which the inhibition is -4.94% (inactive).

`COc1cccc(S(=O)(=O)N[C@H]2CC[C@H](CC(=O)NC3CCC3)O[C@H]2CO)c1`: the inhibition was 8.91% (inactive).

Regarding `C[C@H](CO)N1C[C@H](C)[C@@H](CN(C)S(=O)(=O)c2ccc(Cl)cc2)Oc2ccc(NS(C)(=O)=O)cc2CC1=O`, the inhibition is 1.76% (inactive).

On to `O=C(C[C@@H]1C[C@@H]2c3cc(NC(=O)c4ccc5c(c4)OCO5)ccc3O[C@@H]2[C@@H](CO)O1)NCC1CC1`, for which the inhibition was 0.538% (inactive).

As to `CC(=O)N(C)C[C@H]1Oc2cc(C#Cc3ccccc3F)ccc2S(=O)(=O)N([C@@H](C)CO)C[C@H]1C`, the inhibition was -2.4% (inactive).

Take `C[C@@H]1CN([C@@H](C)CO)C(=O)Cc2cc(NS(=O)(=O)c3ccc(Cl)cc3)ccc2O[C@H]1CN(C)C(=O)Nc1cccc2ccccc12`: the inhibition is -4.23% (inactive).

`CN(C)CC(=O)Nc1ccc2c(c1)[C@H]1C[C@@H](CC(=O)NCc3ccc(-c4ccccc4)cc3)O[C@H](CO)[C@H]1O2`: the inhibition was 3.66% (inactive).

As to `C[C@@H]1CN([C@@H](C)CO)S(=O)(=O)c2ccc(-c3cccc(C(=O)N(C)C)c3)cc2O[C@@H]1CN(C)C`, the inhibition is 1.16% (inactive).

With `C[C@H]1CN([C@@H](C)CO)C(=O)c2cc(-c3ccncc3)cnc2O[C@@H]1CN(C)C(=O)c1cccc(F)c1`, the inhibition was -0.363% (inactive).

As to `O=C(C[C@H]1C[C@H]2c3cc(NC(=O)CC4CC4)ccc3O[C@H]2[C@H](CO)O1)NCc1ccccn1`, the inhibition was -2.07% (inactive).

`C[C@H](CO)N1C[C@H](C)[C@@H](CN(C)Cc2ccccn2)Oc2ncc(-c3cccc(F)c3)cc2C1=O`: the inhibition is 2.22% (inactive).

Regarding `C[C@@H]1CN([C@@H](C)CO)C(=O)Cc2cc(NC(=O)Nc3ccc4c(c3)OCO4)ccc2O[C@H]1CN(C)S(=O)(=O)c1ccc(F)cc1`, the inhibition is 5.36% (inactive).

For the molecule `C[C@H]1CN([C@@H](C)CO)S(=O)(=O)c2ccc(Br)cc2O[C@H]1CN(C)C(=O)C1CC1`, the inhibition was 6.22% (inactive).

The inhibition is the change of the read-out against control, counted positive when it falls.
